In PubChem BioAssay (NCI):
Values joined by “and” are separate entries in the source; they are usually repeats but may differ in a detail not shown here. Identical values can stand only once. About 83,000 compounds went through this panel and 20% of them were active in at least one assay; those are over-represented in the sample as a whole.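 Percent growth is the endpoint: 0 to 100 indicates growth inhibition (40 means 60% inhibition), 0 means no net growth, and negative values indicate cell death.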 Active and inactive are the calls of the source. Rule for the calls: active = growth percent below 10; inactive = the rest.

Tests used:
Experiment in all cases: NCI-60 one-dose screen, 48 h (100 = growth as untreated, 0 = no growth, -100 = all killed)
RPMI-8226 leukemia = system: RPMI-8226 leukemia
OVCAR-8 ovarian = system: OVCAR-8 ovarian
OVCAR-5 ovarian = system: OVCAR-5 ovarian
OVCAR-4 ovarian = system: OVCAR-4 ovarian
SK-OV-3 ovarian = system: SK-OV-3 ovarian
OVCAR-3 ovarian = system: OVCAR-3 ovarian
HS 578T breast = system: HS 578T breast
NCI/ADR-RES ovarian = system: NCI/ADR-RES ovarian
T-47D breast = system: T-47D breast
BT-549 breast = system: BT-549 breast
MDA-MB-435 melanoma = system: MDA-MB-435 melanoma
SW-620 colon = system: SW-620 colon
HCT-116 colon = system: HCT-116 colon
HCC-2998 colon = system: HCC-2998 colon
KM12 colon = system: KM12 colon
IGROV1 ovarian = system: IGROV1 ovarian
MCF7 breast = system: MCF7 breast
SR leukemia = conditions: 10 µM unless noted

Measured: growth

O=c1ccn2c(n1)OC1CC2OC1COC(c1ccccc1)(c1ccccc1)c1ccccc1 (configuration not stated)
active: MDA-MB-435 melanoma; 100 µM -4.08%
inactive: RPMI-8226 leukemia; 10 µM 106% | RPMI-8226 leukemia; 100 µM 58.2% | OVCAR-8 ovarian; 10 µM 98.7% | OVCAR-8 ovarian; 100 µM 84.6% | OVCAR-5 ovarian; 10 µM 102% | OVCAR-5 ovarian; 100 µM 101% | OVCAR-4 ovarian; 10 µM 110% | OVCAR-4 ovarian; 100 µM 84.7% | SK-OV-3 ovarian; 10 µM 101% | SK-OV-3 ovarian; 100 µM 70.9% | OVCAR-3 ovarian; 10 µM 126% | OVCAR-3 ovarian; 100 µM 102% | HS 578T breast; 10 µM 121% | HS 578T breast; 100 µM 95.1% | NCI/ADR-RES ovarian; 10 µM 112% | NCI/ADR-RES ovarian; 100 µM 103% | T-47D breast; 10 µM 109% | T-47D breast; 100 µM 102% | BT-549 breast; 10 µM 123% | BT-549 breast; 100 µM 88.4% | MDA-MB-435 melanoma; 10 µM 103% | SW-620 colon; 10 µM 108% | SW-620 colon; 100 µM 90.4% | HCT-116 colon; 10 µM 101% | HCT-116 colon; 100 µM 40.1% | HCC-2998 colon; 10 µM 106% | HCC-2998 colon; 100 µM 100% | KM12 colon; 10 µM 117% | KM12 colon; 100 µM 96.3%

CS/C(=C\c1ccc(C(=O)c2ccc(C)cc2)n1C)S(C)=O (configuration not stated)
inactive: RPMI-8226 leukemia; 10 µM 70.2% | RPMI-8226 leukemia; 100 µM 56.9% | OVCAR-8 ovarian; 10 µM 91% | OVCAR-8 ovarian; 100 µM 82.3% | OVCAR-5 ovarian; 10 µM 105% | OVCAR-5 ovarian; 100 µM 102% | OVCAR-4 ovarian; 10 µM 89% | OVCAR-4 ovarian; 100 µM 69.2% | SK-OV-3 ovarian; 10 µM 103% | SK-OV-3 ovarian; 100 µM 87.6% | IGROV1 ovarian; 10 µM 93.2% | IGROV1 ovarian; 100 µM 82.9% | OVCAR-3 ovarian; 10 µM 114% | OVCAR-3 ovarian; 100 µM 69% | HS 578T breast; 10 µM 91.2% | HS 578T breast; 100 µM 90.6% | NCI/ADR-RES ovarian; 10 µM 76.8% | NCI/ADR-RES ovarian; 100 µM 52.7% | T-47D breast; 10 µM 79.7% | T-47D breast; 100 µM 47.6% | BT-549 breast; 10 µM 102% | BT-549 breast; 100 µM 47.4% | MDA-MB-435 melanoma; 10 µM 50.1% | MDA-MB-435 melanoma; 100 µM 26.9% | SW-620 colon; 10 µM 101% | SW-620 colon; 100 µM 97.4% | HCT-116 colon; 10 µM 97.1% | HCT-116 colon; 100 µM 70.9% | HCC-2998 colon; 10 µM 95.9% | HCC-2998 colon; 100 µM 87.2% | KM12 colon; 10 µM 94.3% | KM12 colon; 100 µM 72.8%

Nc1nc(=S)c2[nH]cnc2[nH]1
active: MCF7 breast; 250 µM -5.31% and -50.8%

COc1ccc(S(=O)(=O)c2ccc(F)cc2)cc1
inactive: SR leukemia 87.4% | RPMI-8226 leukemia; 10 µM unless noted 80.7% | OVCAR-8 ovarian; 10 µM unless noted 97.3% | OVCAR-5 ovarian; 10 µM unless noted 99.9% | OVCAR-4 ovarian; 10 µM unless noted 100% | SK-OV-3 ovarian; 10 µM unless noted 108% | IGROV1 ovarian; 10 µM unless noted 120% | OVCAR-3 ovarian; 10 µM unless noted 107% | HS 578T breast; 10 µM unless noted 93.9% | NCI/ADR-RES ovarian; 10 µM unless noted 95.3% | T-47D breast; 10 µM unless noted 99% | BT-549 breast; 10 µM unless noted 99% | MDA-MB-435 melanoma; 10 µM unless noted 122% | SW-620 colon; 10 µM unless noted 103% | MCF7 breast; 10 µM unless noted 101% | HCT-116 colon; 10 µM unless noted 102% | HCC-2998 colon; 10 µM unless noted 111% | KM12 colon; 10 µM unless noted 106%

O=COCCCc1ccccc1
inactive: SR leukemia 117% | RPMI-8226 leukemia; 10 µM unless noted 102% | OVCAR-8 ovarian; 10 µM unless noted 99.2% | OVCAR-5 ovarian; 10 µM unless noted 105% | OVCAR-4 ovarian; 10 µM unless noted 120% | SK-OV-3 ovarian; 10 µM unless noted 98.1% | IGROV1 ovarian; 10 µM unless noted 104% | OVCAR-3 ovarian; 10 µM unless noted 109% | HS 578T breast; 10 µM unless noted 96.6% | NCI/ADR-RES ovarian; 10 µM unless noted 108% | T-47D breast; 10 µM unless noted 92.7% | BT-549 breast; 10 µM unless noted 104% | MDA-MB-435 melanoma; 10 µM unless noted 110% | SW-620 colon; 10 µM unless noted 103% | MCF7 breast; 10 µM unless noted 105% | HCT-116 colon; 10 µM unless noted 96.1% | HCC-2998 colon; 10 µM unless noted 121% | KM12 colon; 10 µM unless noted 109%

COc1ccc(COC=O)cc1
inactive: SR leukemia 93.5% | RPMI-8226 leukemia; 10 µM unless noted 103% | OVCAR-8 ovarian; 10 µM unless noted 97.8% | OVCAR-5 ovarian; 10 µM unless noted 101% | OVCAR-4 ovarian; 10 µM unless noted 107% | SK-OV-3 ovarian; 10 µM unless noted 98.6% | IGROV1 ovarian; 10 µM unless noted 107% | OVCAR-3 ovarian; 10 µM unless noted 109% | HS 578T breast; 10 µM unless noted 104% | NCI/ADR-RES ovarian; 10 µM unless noted 102% | T-47D breast; 10 µM unless noted 91.2% | BT-549 breast; 10 µM unless noted 110% | MDA-MB-435 melanoma; 10 µM unless noted 113% | SW-620 colon; 10 µM unless noted 108% | MCF7 breast; 10 µM unless noted 99.3% | HCT-116 colon; 10 µM unless noted 99.1% | HCC-2998 colon; 10 µM unless noted 94.3% | KM12 colon; 10 µM unless noted 103%
